The source of these data is ChEMBL document CHEMBL3988442, “University of Dundee, Small-Polar-MMV Screening Library” (2021).

For some of these results: Potency and affinity values are given separately.

What all share (set-up): scale not given: direction of the effect not stated beside the values
The target of test [1] is Protein translocase subunit SecA (Escherichia coli (strain K12)) (UniProt P10408). Put plainly: Assay to Identify E. coli SecA ATPase Inhibitors. The class given is functional. The note with it: 30 µM.
Chain of Protein translocase subunit SecA (Escherichia coli (strain K12)) (P10408 whole entry): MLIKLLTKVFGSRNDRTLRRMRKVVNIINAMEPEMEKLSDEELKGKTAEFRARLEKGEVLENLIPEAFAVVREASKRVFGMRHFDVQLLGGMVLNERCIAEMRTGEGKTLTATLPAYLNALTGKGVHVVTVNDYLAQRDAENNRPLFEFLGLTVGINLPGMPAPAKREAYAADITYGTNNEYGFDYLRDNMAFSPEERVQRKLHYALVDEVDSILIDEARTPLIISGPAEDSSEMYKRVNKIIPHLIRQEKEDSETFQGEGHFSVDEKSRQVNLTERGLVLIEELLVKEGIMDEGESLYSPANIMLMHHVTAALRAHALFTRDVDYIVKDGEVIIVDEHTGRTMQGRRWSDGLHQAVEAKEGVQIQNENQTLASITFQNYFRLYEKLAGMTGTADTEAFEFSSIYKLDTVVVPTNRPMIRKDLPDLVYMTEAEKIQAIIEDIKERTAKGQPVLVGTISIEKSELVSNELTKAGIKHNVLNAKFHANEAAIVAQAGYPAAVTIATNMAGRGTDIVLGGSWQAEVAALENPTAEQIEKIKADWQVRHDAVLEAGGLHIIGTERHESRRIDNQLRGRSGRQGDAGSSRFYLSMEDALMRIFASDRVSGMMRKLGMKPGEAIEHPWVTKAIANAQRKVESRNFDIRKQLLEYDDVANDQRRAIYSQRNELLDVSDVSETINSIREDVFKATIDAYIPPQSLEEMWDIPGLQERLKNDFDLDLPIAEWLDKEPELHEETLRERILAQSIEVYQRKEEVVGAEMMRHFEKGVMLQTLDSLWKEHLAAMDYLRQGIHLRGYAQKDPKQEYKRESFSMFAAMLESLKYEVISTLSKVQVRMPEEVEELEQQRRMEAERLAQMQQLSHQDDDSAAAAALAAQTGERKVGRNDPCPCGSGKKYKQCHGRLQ
The target in test [2] is T1, Ubiquitin-activating enzyme e1, putative (Leishmania donovani (strain BPK282A1)) (UniProt E9BSI1).
T1 sequence (whole entry): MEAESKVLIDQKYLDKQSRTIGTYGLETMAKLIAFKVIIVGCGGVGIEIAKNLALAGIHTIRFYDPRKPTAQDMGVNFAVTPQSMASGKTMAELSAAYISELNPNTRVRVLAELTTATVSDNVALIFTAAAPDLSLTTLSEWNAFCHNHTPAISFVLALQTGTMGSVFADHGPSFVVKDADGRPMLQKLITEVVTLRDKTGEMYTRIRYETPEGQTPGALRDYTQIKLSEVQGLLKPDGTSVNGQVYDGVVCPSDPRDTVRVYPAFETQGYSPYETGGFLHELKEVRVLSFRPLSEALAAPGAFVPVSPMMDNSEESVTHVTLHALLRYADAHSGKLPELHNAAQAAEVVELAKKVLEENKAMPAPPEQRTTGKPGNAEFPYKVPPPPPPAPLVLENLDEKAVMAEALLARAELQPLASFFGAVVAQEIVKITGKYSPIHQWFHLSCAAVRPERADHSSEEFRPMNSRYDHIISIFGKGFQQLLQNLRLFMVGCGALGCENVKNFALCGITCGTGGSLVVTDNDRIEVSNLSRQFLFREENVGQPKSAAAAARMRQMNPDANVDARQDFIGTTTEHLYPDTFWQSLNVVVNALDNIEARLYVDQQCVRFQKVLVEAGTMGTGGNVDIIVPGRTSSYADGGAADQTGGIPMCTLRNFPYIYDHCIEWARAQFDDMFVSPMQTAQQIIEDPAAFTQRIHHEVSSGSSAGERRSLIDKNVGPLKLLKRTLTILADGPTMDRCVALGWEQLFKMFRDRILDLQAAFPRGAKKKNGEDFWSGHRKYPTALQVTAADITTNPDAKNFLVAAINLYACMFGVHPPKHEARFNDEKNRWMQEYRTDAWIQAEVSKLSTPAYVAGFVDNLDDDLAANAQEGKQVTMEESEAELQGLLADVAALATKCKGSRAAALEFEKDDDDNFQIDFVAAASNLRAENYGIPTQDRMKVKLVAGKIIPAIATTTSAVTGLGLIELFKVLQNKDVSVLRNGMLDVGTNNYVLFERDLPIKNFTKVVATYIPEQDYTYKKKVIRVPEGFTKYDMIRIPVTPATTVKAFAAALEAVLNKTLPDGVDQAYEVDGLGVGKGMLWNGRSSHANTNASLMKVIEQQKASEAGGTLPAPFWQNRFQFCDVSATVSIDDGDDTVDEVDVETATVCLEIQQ
Put plainly: Leishmania donovani Ubiquitin Activating Enzyme (LdE1). Format: functional. Conditions: 30 µM.

The target of test [3] is AMP-activated protein kinase, AMPK (Homo sapiens) (UniProt P54646+O43741+P54619+Q9UGJ0+Q9Y478+Q13131+Q9UGI9). Put plainly: AMP-dependent Kinase enzyme assay. An in vitro enzyme assay that detects ADP turnover that is directly proportional to AMPK activity. This uses naive AMPK that is activated during the assay with MK-8722. Conditions: 30 µM. The class given is functional.

For test [4], the target named is Sialic acid-binding Ig-like lectin 9 (Homo sapiens) (UniProt Q9Y336). In words: Hs-Siglec9 ALPHAscreen SOP 20170721. Conditions: 10 µM. (In general: Alpha assays give light when donor and acceptor beads are brought close together.)
Chain of Sialic acid-binding Ig-like lectin 9 (Homo sapiens) (Q9Y336 whole entry): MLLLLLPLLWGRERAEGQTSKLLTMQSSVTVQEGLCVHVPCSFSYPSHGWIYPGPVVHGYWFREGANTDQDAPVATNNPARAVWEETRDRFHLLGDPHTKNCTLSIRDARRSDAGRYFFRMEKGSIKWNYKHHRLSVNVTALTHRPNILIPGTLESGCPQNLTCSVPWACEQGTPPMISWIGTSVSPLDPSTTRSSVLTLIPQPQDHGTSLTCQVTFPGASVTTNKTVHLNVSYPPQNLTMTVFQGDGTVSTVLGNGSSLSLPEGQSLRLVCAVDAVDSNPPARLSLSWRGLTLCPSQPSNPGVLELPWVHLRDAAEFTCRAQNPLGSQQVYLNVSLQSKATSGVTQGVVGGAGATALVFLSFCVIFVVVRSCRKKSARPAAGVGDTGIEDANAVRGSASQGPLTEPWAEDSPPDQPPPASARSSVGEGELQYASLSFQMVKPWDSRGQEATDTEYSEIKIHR
Another test concerns Trypanosoma cruzi. Put plainly: Trypanosoma cruzi phosphomannomutase and mannose-1-phosphate guanylyltransferase assay. The class given is functional. Conditions: 10 µM.
Test [5] addresses T2, Arginase-2, mitochondrial (Homo sapiens) (UniProt P78540).
T2 sequence (whole entry): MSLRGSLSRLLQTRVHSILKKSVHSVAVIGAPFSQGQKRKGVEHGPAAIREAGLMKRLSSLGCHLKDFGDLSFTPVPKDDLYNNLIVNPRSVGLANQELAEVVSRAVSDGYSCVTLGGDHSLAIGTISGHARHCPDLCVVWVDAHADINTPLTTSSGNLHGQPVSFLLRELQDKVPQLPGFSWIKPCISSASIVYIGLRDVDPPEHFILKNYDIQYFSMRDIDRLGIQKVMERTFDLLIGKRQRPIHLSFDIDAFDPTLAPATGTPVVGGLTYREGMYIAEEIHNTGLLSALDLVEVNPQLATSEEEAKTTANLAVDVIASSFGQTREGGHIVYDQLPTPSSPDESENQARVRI
In words: in vitro enzyme assay to detect the production of urea directly proportional to the activity of Arginase II. Further: in the data most compounds retested in dose-response had high values. The class given is functional. Conditions: 33.3 µM.

Test [6] addresses T3, Proteasome subunit beta (Trypanosoma cruzi) (UniProt O96673).
T3 sequence (whole entry): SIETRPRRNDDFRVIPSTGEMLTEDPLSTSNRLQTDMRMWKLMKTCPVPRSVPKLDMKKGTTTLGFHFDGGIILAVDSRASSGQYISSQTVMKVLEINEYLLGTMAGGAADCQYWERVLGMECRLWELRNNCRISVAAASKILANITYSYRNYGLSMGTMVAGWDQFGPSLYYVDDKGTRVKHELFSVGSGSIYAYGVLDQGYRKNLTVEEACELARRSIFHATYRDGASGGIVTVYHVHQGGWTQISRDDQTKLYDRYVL
Put plainly: Trypanosoma cruzi proteasome chymotrypsin-like activity (TcProtChymo) assay. Further: in the data most compounds retested in dose-response had high values. Conditions: 9.37 µM. The class given is functional.

The species named for the next test is Homo sapiens. Put plainly: To identify inhibition of the IFN signalling (Jak-Stat) pathway via expression of an eGFP reporter gene under the control of an IFN-stimulated response element (ISRE) containing MxA promoter. Conditions: 30 µM. Format: functional.
Test [7] deals with T4, Tyrosyl-tRNA synthetase, putative (Trypanosoma cruzi (strain CL Brener)) (UniProt Q4DSP6).
T4 sequence (whole entry): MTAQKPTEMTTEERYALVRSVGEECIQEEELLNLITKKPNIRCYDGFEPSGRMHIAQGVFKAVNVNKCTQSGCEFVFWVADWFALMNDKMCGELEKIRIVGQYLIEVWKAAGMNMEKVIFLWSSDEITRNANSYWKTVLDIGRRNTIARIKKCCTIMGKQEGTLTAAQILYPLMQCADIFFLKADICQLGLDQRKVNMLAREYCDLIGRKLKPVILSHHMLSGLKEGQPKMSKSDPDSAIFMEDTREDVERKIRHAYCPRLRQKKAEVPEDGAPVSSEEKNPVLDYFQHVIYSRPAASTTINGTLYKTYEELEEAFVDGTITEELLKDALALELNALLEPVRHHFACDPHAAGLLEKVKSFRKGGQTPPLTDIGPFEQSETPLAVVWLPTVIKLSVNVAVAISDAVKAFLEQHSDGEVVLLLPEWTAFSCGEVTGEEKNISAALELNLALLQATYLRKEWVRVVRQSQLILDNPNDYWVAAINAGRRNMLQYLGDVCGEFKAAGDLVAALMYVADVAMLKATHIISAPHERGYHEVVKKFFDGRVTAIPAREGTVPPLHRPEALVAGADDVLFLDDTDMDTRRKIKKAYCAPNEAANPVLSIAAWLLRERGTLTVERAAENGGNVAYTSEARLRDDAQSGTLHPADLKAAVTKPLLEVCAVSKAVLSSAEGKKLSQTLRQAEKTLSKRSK
In words: Trypanosoma cruzi tyrosyl tRNA synthetase (TcYRS) _High Tyrosine SOP. Further: in the data most compounds retested in dose-response had high values. The class given is functional. The note with it: 30 µM.

The target in test [8] is T4, Tyrosyl-tRNA synthetase, putative (Trypanosoma cruzi (strain CL Brener)). In words: Trypanosoma cruzi tyrosyl tRNA synthetase (TcYRS) SOP. Format: functional. The note with it: 30 µM.
Test [9] addresses Chromo domain-containing protein 1 (Saccharomyces cerevisiae (strain ATCC 204508 / S288c) (Baker's yeast)) (UniProt P32657). In words: ScCHD-1 Enzyme Inhibition Assay. Further: in the data most compounds retested in dose-response had high values. The class given is functional. The note with it: 30 µM.

Chain of Chromo domain-containing protein 1 (Saccharomyces cerevisiae (strain ATCC 204508 / S288c) (Baker's yeast)) (P32657 whole entry, the tested form may be a part): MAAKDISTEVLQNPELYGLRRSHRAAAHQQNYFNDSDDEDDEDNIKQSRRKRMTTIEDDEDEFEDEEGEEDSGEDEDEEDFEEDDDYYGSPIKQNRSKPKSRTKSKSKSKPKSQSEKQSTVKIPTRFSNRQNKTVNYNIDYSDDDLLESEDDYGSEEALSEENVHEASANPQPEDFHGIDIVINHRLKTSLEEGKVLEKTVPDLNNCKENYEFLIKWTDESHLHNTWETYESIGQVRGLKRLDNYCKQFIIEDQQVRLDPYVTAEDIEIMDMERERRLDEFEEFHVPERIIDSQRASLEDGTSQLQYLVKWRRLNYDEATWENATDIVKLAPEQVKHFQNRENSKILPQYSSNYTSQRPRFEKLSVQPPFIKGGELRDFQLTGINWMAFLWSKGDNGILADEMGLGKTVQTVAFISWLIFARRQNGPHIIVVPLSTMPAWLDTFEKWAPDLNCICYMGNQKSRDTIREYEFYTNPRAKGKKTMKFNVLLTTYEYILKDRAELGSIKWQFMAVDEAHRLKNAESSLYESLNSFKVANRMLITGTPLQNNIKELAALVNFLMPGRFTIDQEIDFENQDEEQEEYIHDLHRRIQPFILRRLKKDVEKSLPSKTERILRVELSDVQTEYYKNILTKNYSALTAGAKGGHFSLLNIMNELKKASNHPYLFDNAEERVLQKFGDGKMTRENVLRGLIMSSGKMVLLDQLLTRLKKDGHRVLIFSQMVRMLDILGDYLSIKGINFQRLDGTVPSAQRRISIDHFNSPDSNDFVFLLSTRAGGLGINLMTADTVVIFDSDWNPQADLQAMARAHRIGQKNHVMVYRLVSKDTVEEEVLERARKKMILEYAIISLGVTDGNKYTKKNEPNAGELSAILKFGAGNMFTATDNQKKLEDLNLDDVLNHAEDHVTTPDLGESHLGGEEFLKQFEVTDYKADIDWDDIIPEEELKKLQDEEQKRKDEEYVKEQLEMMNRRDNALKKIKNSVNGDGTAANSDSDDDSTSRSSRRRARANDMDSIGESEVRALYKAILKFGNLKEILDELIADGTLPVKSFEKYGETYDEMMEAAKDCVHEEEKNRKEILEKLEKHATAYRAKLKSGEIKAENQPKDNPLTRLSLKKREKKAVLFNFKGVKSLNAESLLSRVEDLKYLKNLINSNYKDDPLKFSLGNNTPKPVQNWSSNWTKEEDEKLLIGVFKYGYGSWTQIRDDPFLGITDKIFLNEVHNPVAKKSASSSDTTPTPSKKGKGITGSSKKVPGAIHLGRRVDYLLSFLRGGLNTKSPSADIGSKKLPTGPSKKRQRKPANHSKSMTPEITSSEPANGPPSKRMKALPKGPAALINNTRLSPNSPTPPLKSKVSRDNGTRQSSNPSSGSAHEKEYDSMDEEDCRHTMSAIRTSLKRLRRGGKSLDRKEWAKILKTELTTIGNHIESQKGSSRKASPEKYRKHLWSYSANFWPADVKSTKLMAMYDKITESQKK

As for `Cc1cc(C)nc(N2CCN(C(=O)c3cc(Cl)c[nH]3)CC2)n1`, the Percent Effect in [1] was -3.35%; in [2], 8.22%; in test [3] it was -2.54%; in test [4], 4.32%; in the test on Trypanosoma cruzi, 0.595%; in test [5] it was -3.99%. The Percent Effect in test [6] was 17.2%; in the test listed under Homo sapiens it was -6.92%; in test [7] it was 10.4%; in test [8], 16.1%; in test [9], -1.43%.
As to `O=C(CN1CC(n2cccn2)C1)NCCc1c[nH]c2ccccc12`, the Percent Effect in test [1] was -3.91%; in [2], -2.7%; in test [3], 143%; in [4], 3.66%; with Trypanosoma cruzi, 2.69%; in test [5], -0.924%. Also, the Percent Effect in [6] was -4.13%; in the test listed under Homo sapiens it was 10.4%; in test [7] it was 0.99%; in [8], 11%; in test [9] it was 7.61%.
`Cc1cnn(C2CCCN(C(=O)c3ccc(N(C)C)nn3)C2)c1` (stereo unspecified): the Percent Effect in test [1] is -3.44%; in [2] it was 15.6%; in test [3], 1.44%; in test [4] it was -3.44%; with Trypanosoma cruzi it was -5.62%; in [5], -2.85%. The Percent Effect in test [6] is -1.01%; in the test filed under Homo sapiens it was 33.7%; in test [7] it was 4.85%; in test [8], 12.2%; in [9] it was -8.48%.
As to `Cc1nnc(N2CCC(CS(N)(=O)=O)CC2)c(C#N)c1C`, the Percent Effect was -5.18% in test [1]; 2.6% in test [2]; -17.4% in [3]; -9.8% in test [4]; 0.49% with Trypanosoma cruzi; -1.9% in test [5]. The Percent Effect in test [6] is 16.1%; in the test listed under Homo sapiens, 7.88%; in [7], 3.81%; in test [8] it was 9.41%; in test [9], -16.6%.
Consider `O=C([C@H]1COC[C@H]2CN(C3CCCC3)C[C@H]21)N1CCCCO1`, for which the Percent Effect is -1.86% in test [1]; 0% in test [2]; 2.27% in [3]; 5.11% in test [4]; -0.579% in the test on Trypanosoma cruzi; -51.4% in test [5]. Besides, the Percent Effect in [6] was 2.39%; in the test filed under Homo sapiens, -22.5%; in [7], 0%; in test [8] it was -5%; in test [9], -3.46%.
As for `CN(C)C(=O)N1CCOCC2(CCN(c3ncccn3)C2)C1` (stereo unspecified), the Percent Effect in [1] was -4.78%; in test [2] it was 8.11%; in test [3], -5.27%; in [4] it was 28.6%; with Trypanosoma cruzi, 6.35%; in test [5] it was -1.24%. Moreover, the Percent Effect was 5.75% in test [6]; -36.2% in the test filed under Homo sapiens; 6.45% in test [7]; 11.1% in test [8]; -5.72% in test [9].
In the case of `Cc1occc1C(=O)N1CCC2(CCN(Cc3nccs3)C2)CC1`, the Percent Effect in test [1] is -3.24%; in test [2], 2.6%; in test [3], 0.489%; in [4], 3.8%; in the test with Trypanosoma cruzi it was 3.83%; in test [5] it was -8.28%. Besides, the Percent Effect in [6] is -1.66%; in the test listed under Homo sapiens, -23.6%; in test [7], 0%; in test [8], -3.7%; in test [9] it was 6.12%.
In the case of `O=C(c1cccc2[nH]ncc12)N1CCCC1c1noc(C2CC2)n1` (stereo unspecified), the Percent Effect is 0.141% in [1]; 20.2% in test [2]; 1.95% in test [3]; -11.1% in test [4]; -3.31% in the test on Trypanosoma cruzi; 8.74% in [5]. Further, the Percent Effect was 7.29% in [6]; 24.4% in the test filed under Homo sapiens; 5.42% in test [7]; 11.4% in test [8]; -8.01% in [9].
On to `O=S(=O)(CCN1CCOC(Cn2cncn2)C1)c1ccccc1` (stereo unspecified), for which the Percent Effect was -1.18% in test [1]; 5.41% in [2]; -4.67% in test [3]; 12.3% in [4]; 3.81% with Trypanosoma cruzi; 2.23% in test [5]. The Percent Effect in test [6] is -0.0858%; in the test listed under Homo sapiens it was -5.62%; in [7], 0%; in test [8], 3.7%; in test [9], -11.6%.
Regarding `O=C(NCc1ccccc1CN1CCC(O)CC1)Nc1ccncc1`, the Percent Effect in test [1] is 5.78%; in test [2], 10.8%; in test [3], -5.37%; in test [4], 6.21%; in the test with Trypanosoma cruzi it was -5.21%; in [5], 0%. The Percent Effect in [6] was 16.2%; in the test filed under Homo sapiens, 28%; in test [7], 6.88%; in test [8], 14.6%; in [9] it was -3.29%.
Take `Cc1nc(CN2CCN(C(=O)c3cc(C4CC4)on3)CC2)cs1`: the Percent Effect was -6.45% in test [1]; 13% in test [2]; 2.57% in test [3]; 3.64% in [4]; -0.686% in the test with Trypanosoma cruzi; 5.68% in test [5]. Also, the Percent Effect in [6] was 4.45%; in the test filed under Homo sapiens, -4.72%; in [7], 4.76%; in test [8], 18.8%; in [9], -6%.
